Measurements published in PubChem BioAssay (NCI).
Compounds without any hit were thinned out: in the full panel of roughly 79,000, 15% have a hit. Cut-off read from the data, not from the text of the source: active = growth inhibition above about 70%; inactive = the rest.

Columns and labels:
[1] = NCI Yeast Anticancer Drug Screen. Data for the rad50 strain (AID 155);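 note: 0% = growth of vehicle-only cultures of the same strain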; conditions: S. cerevisiae rad50 strain growth inhibition; at 50.0 µM; active compounds read high
How it was run: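 A DNA repair-deficient yeast mutant serves as the test organism; compound-induced growth inhibition is calculated against vehicle-treated cells.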

[2] = NCI Yeast Anticancer Drug Screen. Data for the mec2-1 strain (AID 157); conditions: S. cerevisiae mec2-1 strain, at 50.0 µM, active compounds read high
How it was run: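 Using mec2-1 yeast: add compound, measure growth, express inhibition versus vehicle-treated cultures.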

[3] = NCI Yeast Anticancer Drug Screen. Data for the sgs1 mgt1 strain (AID 161);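 note: 0% = growth of cultures given vehicle only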; conditions: S. cerevisiae sgs1 mgt1 strain, at 50.0 µM, active compounds read high
How it was run: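 Growth of a repair-deficient yeast mutant was monitored after compound treatment and expressed as inhibition relative to vehicle-treated cultures.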

[4] = NCI Yeast Anticancer Drug Screen. Data for the cln2 rad14 strain (AID 165);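 note: 0% = growth equal to vehicle treated cultures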; conditions: S. cerevisiae cln2 rad14 strain, at 50.0 µM, active compounds read high
How it was run: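 Yeast strain cln2 rad14, bearing defects in cell cycle control and DNA repair, serves as the test system; values reflect growth inhibition compared with vehicle.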

[5] = NCI Yeast Anticancer Drug Screen. Data for the bub3 strain (AID 167); conditions: S. cerevisiae bub3 mutant strain, at 50.0 µM, active compounds read high
How it was run: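 Inhibition values come from growth of compound-treated mutant yeast normalised to vehicle-treated controls.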

[6] = NCI Yeast Anticancer Drug Screen. Data for the mlh1 rad18 strain (AID 175); conditions: S. cerevisiae mlh1 rad18 strain growth inhibition; at 50.0 µM; active compounds read high
How it was run: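 Steps: expose repair-defective yeast to compound; measure growth; express inhibition against vehicle-treated controls.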

Measured: growth inhibition

COc1cc2c(cc1OC)C(c1ccc(N=Cc3ccc(N(C)C)cc3)cc1)N(C(=S)Nc1cc(Cl)ccc1Cl)CC2 (stereo not given)
inactive: [1] 35.5% | [2] 5.15% | [3] 40.7% | [4] 21.7% | [5] 24.1% | [6] 26.9%

Cc1cc(N(C)C)c([N+](=O)[O-])cc1C=O
inactive: [1] 5.9% | [2] 13.8% | [3] -13.3% | [4] -22.4% | [5] -24.9% | [6] -5.8%

CC1(C)CCC(C)(C)c2cc(C(=O)O)ccc21
inactive: [1] 7.55% | [2] 5.3% | [3] 1.55% | [4] 5.4% | [5] 14.4% | [6] 5.05%

c1ccc2c(c1)CCCN2c1ncnc2ccccc12
inactive: [1] -10.2% | [2] -8.45% | [3] -2.8% | [4] -62.6% | [5] 15.6% | [6] -7.4%

Cn1c(CBr)nc2c1C(=O)c1nc[nH]c(=O)c1C2=O
inactive: [1] 32% | [2] 0.55% | [3] 37.6% | [4] 11.8% | [5] 3.4% | [6] 31.6%

CCN(CC)CCNc1c(C)cccc1Cl
inactive: [1] -2.9% | [2] 3.5% | [3] -7.1% | [4] -26.2% | [5] 1% | [6] -1.5%

CC(C)(O)C12CC3CC(CC(C3)C1)C2
inactive: [1] 18.4% | [2] -6.15% | [3] 8.35% | [4] -38.2% | [5] 5.25% | [6] 0.2%

Cn1c(C(F)(F)F)nc2nc(Cl)c(Cl)nc21
inactive: [1] 16.6% | [2] 0.05% | [3] 20.7% | [4] 21.2% | [5] -32% | [6] 46%

CCOC(=O)c1nc2cc(N3CCOCC3)c(F)cc2[nH]c1=O
inactive: [1] 16.9% | [2] 23.6% | [3] 23.2% | [4] 3.45% | [5] 28.2% | [6] 34%

Brc1ccc(CN(Cc2ccccc2)Cc2ccccc2)cc1
inactive: [1] -13.3% | [2] -8.3% | [3] 1.55% | [4] -10.4% | [5] 10.7% | [6] 4.75%

COCOc1ccc(C(=O)C(C)c2ccc(OCOC)cc2OCOC)c(O)c1 (stereo not given)
inactive: [1] 39.4% | [2] 17.2% | [3] 26.8% | [4] 23.2% | [5] 40.8% | [6] 36.8%

OC(c1ccccc1)(c1ccccc1)c1ccccc1C(O)(c1ccccc1)c1ccccc1
inactive: [1] 12.2% | [2] 1% | [3] 4.6% | [4] 10.8% | [5] -4.65% | [6] 12.8%

CCC(C)C(N)C1=NC(C(=O)NC(CC(C)C)C(=O)NC(CCC(=O)O)C(=O)NC(C(=O)NC2CCCCNC(=O)C(CC(N)=O)NC(=O)C(CC(=O)O)NC(=O)C(Cc3cnc[nH]3)NC(=O)C(Cc3ccccc3)NC(=O)C(C(C)CC)NC(=O)C(CCCN)NC2=O)C(C)CC)CS1 (stereo not given)
inactive: [1] 12.9% | [2] -24.9% | [3] 0.2% | [4] 25.6% | [5] -15.2% | [6] -7.3%

CCCCCCCCCCCCCCCCCC1=Nc2cc(C)c(C)cc2NC(=O)C1
inactive: [1] -21.7% | [2] -31.6% | [3] -30.1% | [4] 7.35% | [5] -12.8% | [6] -8.1%

CC(=O)c1cc(C)c(O)c(C)c1
inactive: [1] -4.25% | [2] -8.8% | [3] 0.05% | [4] -4.05% | [5] -6.75% | [6] -5.55%

CN1Cc2cc3c(cc2-c2ccccc21)OCO3
inactive: [1] -23.7% | [2] -35.7% | [3] -44.9% | [4] 6.4% | [5] -36.5% | [6] -35.6%

CCC(C)C1SCC(=O)N1c1nncs1 (stereo not given)
inactive: [1] 10.6% | [2] 7.45% | [3] 6.55% | [4] -4.6% | [5] 4.9% | [6] 16.4%

COc1cc(C=NCc2ccccc2)cc(OC)c1O
inactive: [1] -1.05% | [2] 19.2% | [3] 4.7% | [4] -14.6% | [5] 19.8% | [6] 8.9%

COC1=CC(=O)OC(c2ccccc2)(c2ccccc2)C1
inactive: [1] -3.6% | [2] -15.1% | [3] 8.8% | [4] 13% | [5] 13.6% | [6] -3.65%

CN1CCC(n2[nH]c(-c3ccccc3)c(Cc3ccccc3)c2=O)CC1
inactive: [1] 3.3% | [2] -40.6% | [3] -13.3% | [4] 10.6% | [5] -15.1% | [6] 5.7%

Nc1nnc2nc(CC(=O)c3ccccn3)/c(=C/C(=O)c3ccccn3)n12
inactive: [1] -7.3% | [2] -13.7% | [3] -2.8% | [4] -43.3% | [5] -26.9% | [6] -23.1%

O=C(Nc1ccc(Cl)cc1[N+](=O)[O-])N1CCN(c2ccccc2)CC1
inactive: [1] -8.35% | [2] 21.9% | [3] 29.4% | [4] -10.3% | [5] 44.3% | [6] 28.1%

CC(=O)c1sc2c(c1OC(=O)c1ccco1)c(=O)n(-c1ccccc1)c(=S)n2-c1ccccc1
inactive: [1] 20.8% | [2] 18.2% | [3] 23.7% | [4] 25.6% | [5] 6.85% | [6] 33.9%

C=CC(=O)OCCCS(=O)(=O)[O-].C=CC(=O)OCCCS(=O)(=O)[O-].NC1CCCCC1N.[Pt+4]
inactive: [1] 3.05% | [2] -7.75% | [3] -4.25% | [4] 37.5% | [5] 14.1% | [6] 9.75%

C/C(=N/OC(=O)c1cccc2c(=O)c3ccccc3[nH]c12)[C@H]1CC[C@H]2[C@@H]3CCC4=C/C(=N/OC(=O)c5cccc6c(=O)c7ccccc7[nH]c56)CC[C@]4(C)[C@H]3CC[C@]12C
inactive: [1] 29.4% | [2] 38% | [3] 66.5% | [4] 28.4% | [5] 48.9% | [6] 36.5%

N/C(=N/N=C/C1CCCCC1)NO
inactive: [1] 0.95% | [2] -9.25% | [3] -24.1% | [4] 3.4% | [5] -13.9% | [6] 13.6%

Nc1ccccc1Sc1ccc(C(=O)O)cc1[N+](=O)[O-]
inactive: [1] 19.6% | [2] 20.2% | [3] 7.75% | [4] -3.55% | [5] 22.2% | [6] -6.5%

C[n+]1ccc2c(Br)cccc2c1
inactive: [1] -1.8% | [2] -14.9% | [3] -6.45% | [4] -12.7% | [5] -1% | [6] 13.5%

O=c1[nH]cc(CNc2ccccc2)c(=O)[nH]1
inactive: [1] -5.5% | [2] 4.75% | [3] -9.45% | [4] -27.8% | [5] -18.2% | [6] 8.5%

CN1Cc2ccccc2C1
inactive: [1] 0.75% | [2] -3.5% | [3] 1.7% | [4] 10.4% | [5] 17.4% | [6] 5.55%

CCCCCc1cc(O)cc2c1Oc1cc(O)cc(C(=O)CCCC)c1C(=O)O2
inactive: [1] 4% | [2] -17.2% | [3] 8.6% | [4] -9.9% | [5] -9.4% | [6] -14.2%

CC(C)=CCc1c(C)c(O)c(C)c(C)c1O
inactive: [1] 7.15% | [2] 1.25% | [3] 9.6% | [4] -71.9% | [5] -11.4% | [6] 8.05%

Cc1nc2ccccc2nc1CC(O)(c1ccccc1)c1cccc2ccccc12 (stereo not given)
inactive: [1] 55.8% | [2] 18.9% | [3] 37.4% | [4] 26.9% | [5] 13.2% | [6] 38.4%

COc1ccccc1Nc1nc2c([nH]1)c(=O)n(C)c(=O)n2C
inactive: [1] -33.9% | [2] -15.2% | [3] -41.9% | [4] -32.8% | [5] -4% | [6] -5.85%

OCCc1nccnn1
inactive: [1] -2.65% | [2] 5.8% | [3] 1.9% | [4] -1.35% | [5] 4.65% | [6] -3.6%

CC1=C(O)c2ccccc2C(=O)C1=O
inactive: [1] 25.4% | [2] 16.8% | [3] 40.3% | [4] 36.2% | [5] 12.8% | [6] 23.8%

CCOP(=O)(OCC)C([O][Sb]([O]CC(C)Cl)[O]CC(C)Cl)c1ccc(OC)cc1 (stereo not given)
inactive: [1] -41.9% | [2] -4.85% | [3] -10.9% | [4] -2.45% | [5] 2.05% | [6] -18.6%

N#CC(c1ccccc1)C(C#N)c1ccc(Cl)cc1 (stereo not given)
inactive: [1] 5.75% | [2] 16.2% | [3] -1.35% | [4] -98.5% | [5] 22.4% | [6] 3.8%

Nc1nc2scnc2c(=O)[nH]1
inactive: [1] 7.1% | [2] -4.35% | [3] -3.25% | [4] -7.95% | [5] -8.5% | [6] 8.35%

OCCNc1ncnc2[nH]ncc12
inactive: [1] 2.75% | [2] -6.1% | [3] -20.6% | [4] -21.8% | [5] -24.2% | [6] 5.55%
